Here are results for six compounds from PubChem BioAssay (NCATS).

Records with an inconclusive call do not appear. Calls of active or inactive are those of the source. Unless noted, calls follow the shape of the dose curve; as a rule, active = well fitted curve in either direction with a large enough effect (not every such curve was filed as active); inconclusive = small, poorly fitted or top-dose-only effect, or another doubt; inactive = flat fitted curve, though single readings scatter.

Assay [1] deals with Lysosomal acid glucosylceramidase (Homo sapiens) (UniProt P04062). Nature of the assay: Glucocerebrosidase-p2 (AID 348; in the data active = potency below about 10 µM; also: potency is read from the fitted curve at half-maximal effect). The following applies: purified GBA, blue fluorogenic substrate, 40 min. In outline: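 Normal human glucocerebrosidase (0.2 nM) with blue fluorogenic substrate (80 uM final) in citrate/phosphate pH 5.9 with 10mM sodium taurocholate, 0.01% tween-20; 40 min RT, NaOH/glycine stop; fluorescence Ex 365/Em 440; AC50 from a titration from 0.6 nM upwards.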

The nature of assay [2]: AP1 Signaling Pathway (AID 357). Also: % is scaled to controls: 0 for no effect and ±100 for the full control effect. To be noted: ME-180 AP-1-bla reporter, EGF-induced, beta-lactamase ratio, 5 h; at 7.69 µM (top of the series) unless noted. In outline: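 ME-180 cells with beta-lactamase reporter under AP-1 response element, stimulated with EC50 EGF; compounds tested in titration series, 5 h at 37 °C. CCF4 substrate added 2.5 h at room temperature; 460/530 nm emission ratio gave %activity and AC50.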

For assay [3], the target named is Cytochrome P450 1A2 (Homo sapiens) (UniProt P05177). Nature of the assay: p450-cyp1a2 (AID 410; calls by dose curve; also: potency is read from the fitted curve at half-maximal effect). To be noted: recombinant CYP1A2, luciferin-ME demethylation, luminescence; series mostly up to 57 µM. A digest of the protocol: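 20nM CYP1A2, 100uM Luciferin-ME (=Km), 100mM KPO4; cpd 10 min RT; +NADPH regen, 60 min RT; stop/detect 20 min; luminescence. Normalized to furafylline 57 uM = full inhibition.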

Assay [4] in a line: NFAT Signaling Pathway (AID 444).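 Also: carbachol stimulus at about its EC50 of 1 µM final; % is scaled to controls: 0 for no effect and ±100 for the full control effect.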 To be noted: Jurkat NFAT-bla M1, carbachol, beta-lactamase ratio, 5 h; at 7.69 µM (top of the series) unless noted. In outline:
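Jurkat cells with NFAT-driven β-lactamase reporter and co-expressed M1 receptor, stimulated with carbachol (final 1 uM, ~EC50), compound titration, 5 h at 37 °C. CCF4 loaded 1 h at RT; 460/530 nm ratio gave %activity and AC50.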

A short description of assay [5]: Stat Signaling Pathway (AID 446).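 Also: ME-180 cervical cancer cells given 40 pM IL-6 alongside compound; SIE-controlled beta-lactamase reporter measured as 460/530 nm FRET emission ratio; % is scaled to controls: 0 for no effect and ±100 for the full control effect.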 To be noted: ME-180 (cervical carcinoma) SIE beta-lactamase reporter, IL-6 stimulated, 5 h; at 7.69 µM (top of the series) unless noted. In outline:
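Normalization used AC90 stimulation (300 pM IL-6) and AC90 inhibition (125 nM pan-JAK inhibitor at 40 pM IL-6). The underlying signal is SIE-driven beta-lactamase in ME-180 cells after 5 h IL-6 exposure with compound.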

For assay [6], the target named is Glucocorticoid receptor (Homo sapiens) (UniProt P04150). Briefly: GR-EFC Redistribution (AID 451; calls by dose curve; also: potency is read from the fitted curve at half-maximal effect). The following applies: CHO-K1 GR-EFC translocation, beta-gal luminescence, 2 h. A digest of the protocol: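 CHO-K1 cells expressing nuclear EA and GR-ED fragments of b-gal; compounds titrated up to 46 uM final, 2 h at 37 C. GR nuclear translocation read as complemented b-gal luminescence after 1 h RT detection.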

Assay [7] has as its target Mitogen-activated protein kinase 10 (Mus musculus) (UniProt Q61831). Briefly: JNK3 AlphaScreen Assay (AID 530).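 Also: kinase came from lysate of stimulated human HepG2 cells; signal reports phosphorylation of biotinylated GST-cJun 1-79 at Ser73 with 10 µM ATP; % is scaled to controls: 0 for no effect and ±100 for the full control effect.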 To be noted: JNK3 lysate, c-Jun phosphorylation; series mostly up to 57.1 µM. A digest of the protocol: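 HepG2 lysate (IL-1b/TNFa pre-activated) + biotin-GST-cJun 1-79 + anti-pSer73 cJun; cpd titration, 15 min RT; ATP 10 uM start; Tris pH 7.6, MgCl2, DTT, vanadate; beads in EDTA buffer; AlphaScreen.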
(In Alpha technology, singlet oxygen from a donor bead excites a nearby acceptor bead.)

The target of assay [8] is 3',5'-cyclic-AMP phosphodiesterase 4B (Homo sapiens) (UniProt Q07343). Briefly: qHTS Assay for Inhibitors of PDE-IV (AID 607; active = well fitted activation curve with a large enough effect in the main read-out, with a control signal flat, not every such curve was filed as active; also: % of control where 0% means no effect). The following applies: HEK293 ACTOne CNG channel cells, membrane potential fluorescence; series mostly up to 22.9 µM. A digest of the protocol: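 HEK293 ACTOne cells with CNG channel (1000/well), endogenous PDE4; membrane potential dye, compounds up to 22.9 uM final. Fluorescence Ex 535/Em 590; RO 20-1724 (100 uM final) as reference.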

A short description of assay [9]: Confirmation and Secondary Assay for Modulators of Hemoglobin Beta Chain Splicing at IVS2 654 locus (AID 910; active = well fitted curve in the direction sought with a large enough effect; an effect the other way counts as inactive or inconclusive;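 also: HeLa cells stably carrying EGFP split by mutant beta-globin IVS2-654 intron; % of control where 0% means no effect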). To be noted: HeLa EGFP-654 splicing reporter, GFP fluorescence, 48 h; series mostly up to 38.3 µM. A digest of the protocol: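 HeLa cells stably expressing EGFP interrupted by β-globin IVS2-654 intron, seeded overnight in Opti-MEM/2% FCS, then treated 2 days at 37 °C. Restored splicing read as total peak GFP intensity per well by laser scanning cytometry (488 nm excitation, 500–520 nm emission); 500 nM antisense PNA as control.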

Assay [10] can be described thus: Confirmation and Secondary Assay for Modulators of Hemoglobin Beta Chain Splicing at IVS2 705 locus (AID 930; active = well fitted curve in the direction sought with a large enough effect; an effect the other way counts as inactive or inconclusive;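 also: HeLa cells stably expressing the EGFP-705 splicing reporter; % of control where 0% means no effect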). The following applies: HeLa EGFP-705 splicing reporter, GFP fluorescence, 48 h; series mostly up to 38.3 µM. In outline: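 Splice-correction reporter: EGFP cDNA split by beta-globin intron 2 bearing the 705 mutation, stably in HeLa. Compound incubation 2 days, 37C; fluorescent objects 5-250 µm summed per well.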

Assay [11] in a line: qHTS Assay for Lipid Storage Modulators (AID 1519; calls by dose curve). To be noted: Drosophila S3 cells, BODIPY lipid droplet/cell ratio, laser cytometry, cells loaded with oleic acid; for activity change, negative = inhibition: at 57.5 µM (top of the series). In outline: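 Cells seeded at 5,000 per well were treated with compounds over a concentration series and loaded with oleic acid (400 uM, as added). Lipid droplet fluorescence (488 nm excitation, 500-530 nm channel) was read by laser-scanning cytometry and normalized to 20 uM Triacsin C.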

Assay [12] has as its target Ubiquitin carboxyl-terminal hydrolase 1 (Homo sapiens) (UniProt O94782). Briefly: Inhibitors of USP1/UAF1: Pilot qHTS (AID 504865; active = well fitted curve in the direction sought with a large enough effect; an effect the other way counts as inactive or inconclusive;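 also: rhodamine fluorescence freed from ubiquitin-rhodamine substrate followed over time; top concentration of the series differs between compounds; % is scaled to controls: 0 for no effect and ±100 for the full control effect; nearly all actives have a fitted effect of over 35% in size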). To be noted: purified USP1/UAF1, Ub-rhodamine cleavage fluorescence; series mostly up to 54.9 µM. A digest of the protocol: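 In 50mM HEPES pH 7.8 containing 0.5mM EDTA, 1mM TCEP, 0.1 mg/ml BSA and 0.01% Tween-20, 1nM USP1/UAF1 is exposed to compound for 15 min, then Ub-Rho (150nM final) is added and fluorescence is read over time.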

Assay [13] is described as follows: Primary qHTS for small molecule stabilizers of the endoplasmic reticulum resident proteome: Secreted ER Calcium Modulated Protein (SERCaMP) assay (AID 1508630; active = well fitted curve in the direction sought with a large enough effect; an effect the other way counts as inactive or inconclusive; also: % is scaled to controls: 0 for no effect and ±100 for the full control effect). To be noted: SH-SY5Y GLuc-SERCaMP (Gaussia luciferase released on ER calcium loss) secretion, thapsigargin, luminescence; series mostly up to 38.4 µM. A digest of the protocol:
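The SH-SY5Y reporter protocol was run at 3 concentrations up to 38.3 uM (primary) or 11 concentrations (follow-up): 16 h compound, 100 nM thapsigargin for 4 h, then extracellular luciferase luminescence.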
On the technique in general: qHTS replaces the single test concentration by a dilution series.

Assay [14] has as its target Glucocorticoid receptor (Homo sapiens) (UniProt P04150). Briefly: GR-GFP Redistribution (AID 450;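 active = compounds whose dose series gives a full or clear partial fitted curve of increased nuclear translocation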; also: potency is read from the fitted curve at half-maximal effect). To be noted: U2OS GR-GFP nuclear translocation, laser cytometry, 2 h.
Assay [15] addresses Cytochrome P450 3A4 (Homo sapiens) (UniProt P08684). Nature of the assay: qHTS Assay for Activators of Cytochrome P450 3A4 (AID 885; active = well fitted curve in the direction sought with a large enough effect; an effect the other way counts as inactive or inconclusive; also: nearly all actives have a fitted effect of over 65% in size). To be noted: recombinant CYP3A4, Luciferin-PPXE luminescence, 60 min; series mostly up to 57.1 µM. In outline:
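Human CYP3A4 dealkylates Luciferin-PPXE to luciferin, which luciferase detection converts to light. Substrate was at its KM (25uM), buffer 200mM KPO4, reaction 60 min at RT.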

Setting [16] is: measured here: cell count channel max response.
[17] abbreviates: measured here: lipid channel max response.

Lysosomal acid glucosylceramidase (Homo sapiens), sequence (P04062 whole entry, looked up): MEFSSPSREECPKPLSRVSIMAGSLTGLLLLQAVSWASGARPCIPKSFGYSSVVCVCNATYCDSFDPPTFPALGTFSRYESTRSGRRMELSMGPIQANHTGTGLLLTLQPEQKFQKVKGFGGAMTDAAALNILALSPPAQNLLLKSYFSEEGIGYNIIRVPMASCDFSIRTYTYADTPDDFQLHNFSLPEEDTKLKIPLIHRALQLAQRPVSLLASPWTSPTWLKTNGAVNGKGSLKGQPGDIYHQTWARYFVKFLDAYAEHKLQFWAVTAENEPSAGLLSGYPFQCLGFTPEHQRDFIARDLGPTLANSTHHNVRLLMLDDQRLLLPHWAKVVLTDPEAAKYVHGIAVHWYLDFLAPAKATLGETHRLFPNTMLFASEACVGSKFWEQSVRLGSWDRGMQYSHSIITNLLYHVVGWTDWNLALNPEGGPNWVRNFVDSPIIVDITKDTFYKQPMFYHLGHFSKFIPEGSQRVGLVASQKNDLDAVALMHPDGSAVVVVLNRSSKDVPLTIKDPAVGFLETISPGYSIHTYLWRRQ
Cytochrome P450 3A4 (Homo sapiens), sequence (P08684 whole entry, looked up): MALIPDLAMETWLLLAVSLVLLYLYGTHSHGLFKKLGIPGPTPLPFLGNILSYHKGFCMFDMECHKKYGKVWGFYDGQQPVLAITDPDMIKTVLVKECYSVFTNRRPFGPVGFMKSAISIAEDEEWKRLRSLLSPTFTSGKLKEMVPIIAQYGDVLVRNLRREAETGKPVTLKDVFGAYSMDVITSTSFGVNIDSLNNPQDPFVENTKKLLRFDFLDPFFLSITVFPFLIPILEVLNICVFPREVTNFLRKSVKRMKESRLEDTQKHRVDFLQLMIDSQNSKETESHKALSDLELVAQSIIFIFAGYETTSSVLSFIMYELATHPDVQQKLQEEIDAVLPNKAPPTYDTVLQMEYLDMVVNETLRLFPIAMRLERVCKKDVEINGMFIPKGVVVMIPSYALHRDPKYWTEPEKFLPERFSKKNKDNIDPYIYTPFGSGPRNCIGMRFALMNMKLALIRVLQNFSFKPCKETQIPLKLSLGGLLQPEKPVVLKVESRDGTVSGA
Glucocorticoid receptor (Homo sapiens), sequence (P04150 whole entry, looked up, the tested form may be a part): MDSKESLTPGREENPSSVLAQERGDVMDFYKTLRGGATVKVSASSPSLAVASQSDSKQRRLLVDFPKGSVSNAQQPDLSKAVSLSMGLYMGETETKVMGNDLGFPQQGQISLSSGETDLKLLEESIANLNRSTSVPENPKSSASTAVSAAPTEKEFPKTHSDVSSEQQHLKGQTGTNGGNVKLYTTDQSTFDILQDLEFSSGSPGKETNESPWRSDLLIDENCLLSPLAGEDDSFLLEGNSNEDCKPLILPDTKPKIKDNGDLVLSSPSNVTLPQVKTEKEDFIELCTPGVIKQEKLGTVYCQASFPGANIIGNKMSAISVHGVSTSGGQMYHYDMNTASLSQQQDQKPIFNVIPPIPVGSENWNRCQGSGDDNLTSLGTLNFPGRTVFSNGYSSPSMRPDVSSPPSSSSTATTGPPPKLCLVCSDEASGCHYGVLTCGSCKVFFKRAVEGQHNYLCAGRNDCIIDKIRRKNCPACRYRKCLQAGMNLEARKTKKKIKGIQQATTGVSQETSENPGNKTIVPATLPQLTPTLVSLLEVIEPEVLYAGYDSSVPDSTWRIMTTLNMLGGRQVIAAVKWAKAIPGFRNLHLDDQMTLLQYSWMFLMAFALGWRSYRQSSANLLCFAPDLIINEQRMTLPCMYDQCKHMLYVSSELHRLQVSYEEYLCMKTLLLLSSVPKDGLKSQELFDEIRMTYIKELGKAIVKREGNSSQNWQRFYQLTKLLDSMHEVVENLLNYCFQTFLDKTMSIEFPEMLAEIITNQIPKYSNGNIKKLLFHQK
Cytochrome P450 1A2 (Homo sapiens), sequence (P05177 whole entry, looked up): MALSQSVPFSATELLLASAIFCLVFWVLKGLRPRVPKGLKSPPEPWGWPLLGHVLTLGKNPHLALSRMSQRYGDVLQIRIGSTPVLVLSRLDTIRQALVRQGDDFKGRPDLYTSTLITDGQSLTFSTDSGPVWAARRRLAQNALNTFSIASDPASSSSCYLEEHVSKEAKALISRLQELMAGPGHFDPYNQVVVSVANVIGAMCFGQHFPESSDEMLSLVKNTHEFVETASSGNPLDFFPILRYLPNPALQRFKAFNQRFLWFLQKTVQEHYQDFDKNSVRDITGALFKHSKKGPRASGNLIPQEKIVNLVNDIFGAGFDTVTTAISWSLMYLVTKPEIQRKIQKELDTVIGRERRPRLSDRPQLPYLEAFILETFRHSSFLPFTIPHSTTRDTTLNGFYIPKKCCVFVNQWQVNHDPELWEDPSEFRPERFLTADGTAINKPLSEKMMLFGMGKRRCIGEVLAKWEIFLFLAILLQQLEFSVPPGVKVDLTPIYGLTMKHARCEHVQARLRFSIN
3',5'-cyclic-AMP phosphodiesterase 4B (Homo sapiens), sequence (Q07343 whole entry, looked up): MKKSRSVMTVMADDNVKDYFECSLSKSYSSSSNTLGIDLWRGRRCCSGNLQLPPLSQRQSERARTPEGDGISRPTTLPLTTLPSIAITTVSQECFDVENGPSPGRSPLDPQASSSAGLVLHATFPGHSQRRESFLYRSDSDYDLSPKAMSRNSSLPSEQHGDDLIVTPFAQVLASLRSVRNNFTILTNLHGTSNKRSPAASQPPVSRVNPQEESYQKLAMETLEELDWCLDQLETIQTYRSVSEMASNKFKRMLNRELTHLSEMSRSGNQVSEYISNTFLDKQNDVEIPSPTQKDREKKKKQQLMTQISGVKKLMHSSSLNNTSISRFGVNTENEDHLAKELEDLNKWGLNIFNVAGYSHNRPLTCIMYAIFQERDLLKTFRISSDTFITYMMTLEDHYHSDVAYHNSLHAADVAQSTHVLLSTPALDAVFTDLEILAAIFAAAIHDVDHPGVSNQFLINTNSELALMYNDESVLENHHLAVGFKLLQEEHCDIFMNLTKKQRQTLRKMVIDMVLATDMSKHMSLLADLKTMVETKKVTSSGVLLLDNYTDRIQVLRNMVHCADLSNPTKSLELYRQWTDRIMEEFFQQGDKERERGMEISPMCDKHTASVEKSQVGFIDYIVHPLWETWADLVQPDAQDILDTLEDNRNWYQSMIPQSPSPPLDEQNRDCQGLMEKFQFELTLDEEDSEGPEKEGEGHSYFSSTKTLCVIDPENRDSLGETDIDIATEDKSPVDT
Ubiquitin carboxyl-terminal hydrolase 1 (Homo sapiens), sequence (O94782 whole entry, looked up): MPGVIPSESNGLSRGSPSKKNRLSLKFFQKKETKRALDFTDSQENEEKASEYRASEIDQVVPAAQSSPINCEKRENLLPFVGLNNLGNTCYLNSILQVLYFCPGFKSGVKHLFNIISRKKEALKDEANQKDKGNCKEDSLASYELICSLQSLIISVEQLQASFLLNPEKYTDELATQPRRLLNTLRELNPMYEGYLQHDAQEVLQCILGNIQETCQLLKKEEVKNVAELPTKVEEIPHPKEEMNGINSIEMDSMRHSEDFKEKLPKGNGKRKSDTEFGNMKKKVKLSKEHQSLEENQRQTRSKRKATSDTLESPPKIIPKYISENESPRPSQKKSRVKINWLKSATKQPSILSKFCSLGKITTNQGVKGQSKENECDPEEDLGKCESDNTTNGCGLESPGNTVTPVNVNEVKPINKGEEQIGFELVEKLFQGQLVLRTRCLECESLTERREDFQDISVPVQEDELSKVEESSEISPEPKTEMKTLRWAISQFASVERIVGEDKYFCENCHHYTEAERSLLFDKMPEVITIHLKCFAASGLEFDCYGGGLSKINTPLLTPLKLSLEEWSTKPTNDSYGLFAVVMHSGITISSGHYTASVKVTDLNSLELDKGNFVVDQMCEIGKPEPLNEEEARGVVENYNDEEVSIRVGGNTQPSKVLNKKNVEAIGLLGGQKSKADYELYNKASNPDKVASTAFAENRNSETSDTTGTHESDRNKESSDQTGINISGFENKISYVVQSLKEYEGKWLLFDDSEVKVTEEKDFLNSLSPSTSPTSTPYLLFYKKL

In the case of `CN1CCN(c2cc(-c3ccccc3C(F)(F)F)ncn2)CC1`, the Potency is > 11.4 µM (inactive) in [1], 12.6 µM (active) in assay [3] and > 46 µM (inactive) in [6]. Also, the activity change, negative = inhibition in [2] is 8.33% (inactive); in assay [4], -29.9% (inactive); in assay [11], 9.46% (inactive). The activity, negative = inhibition in [5] is 8.15% (inactive). Further, the outcome in assay [7], in [9] and in assay [10] was inactive. Also, the Potency entry in assay [8], in [12] and in [13] was “inactive” in each case. The max response came to 20.3% in assay [11] (setting [16]) and 26.3% in assay [11] (setting [17]).

Take `COC(=O)N1CCC2(CCN(Cc3cc(C(F)(F)F)cc(C(F)(F)F)c3)CC2)CC1`: the figures for the Potency in [1] and in [6] were > 11.4 µM (inactive) and > 46 µM (inactive), respectively. Besides, the activity change, negative = inhibition in [2] was -23.4% (inactive); in assay [4], -22.9% (inactive); in [11], 2.7% (inactive). For the same compound, the Potency result in [3] and in [13] was “inactive” in each case. The activity, negative = inhibition in assay [5] was 0.155% (inactive). Further, the call in [7] was inactive. For the same compound, the max response in [11] (setting [16]) was -2.08%; in assay [11] (setting [17]), 2.77%.

With `CN(C)c1nc(-c2ccoc2)nc2ccccc12`, the Potency in assay [1] was > 11.4 µM (inactive); in assay [3] it was 0.501 µM (active); in assay [14], > 46 µM (inactive); in [6] it was > 46 µM (inactive). In addition, the activity change, negative = inhibition in assay [2] is -8.03% (inactive); in assay [4], -9.32% (inactive); in assay [11], 8.68% (inactive). Further, the activity, negative = inhibition in [5] was 6.57% (inactive). Moreover, the compound was classed as inactive in [7], in [9] and in assay [10]. For the same compound, the Potency entry in assay [15] and in [13] was “inactive” each time. The max response in assay [11] (setting [16]) amounted to 8.73%; in [11] (setting [17]) it was 18.5%.

With `COc1ccc(NC(=O)N2CC3(CCN(C(=O)c4cccn4C)CC3)C2)cc1`, the Potency in assay [1] is > 11.4 µM (inactive); in [6], > 46 µM (inactive). Also, the activity change, negative = inhibition was -10.5% (inactive) in [2], 14.9% (inactive) in assay [4] and 6.73% (inactive) in [11]. The Potency result in assay [3] and in assay [13] was “inactive” throughout. Moreover, the activity, negative = inhibition in assay [5] is -11.3% (inactive). Besides, in assay [7], the compound was called inactive. Further, the figures for the max response in assay [11] (setting [16]) and in assay [11] (setting [17]) were 8.75% and 21.6%, respectively.

For the compound `c1csc(CNc2ccnc(-c3ccoc3)n2)c1`, the Potency in [1] is > 11.4 µM (inactive); in assay [3], 1 µM (active); in [14], > 46 µM (inactive); in [6] it was > 46 µM (inactive). Moreover, the activity change, negative = inhibition in assay [2] was 8.64% (inactive); in assay [4], -0.203% (inactive); in assay [11], 5% (inactive). Besides, the activity, negative = inhibition in assay [5] is 10.3% (inactive). Also, in assay [7], the compound was called inactive. For the same compound, the Potency result in assay [15] and in assay [13] was “inactive” each time. In addition, the max response in assay [11] (setting [16]) worked out at 21.1%; in [11] (setting [17]), 20.9%.

For `Cc1cccc(CNc2ccnc(-c3ccoc3)n2)c1`, the Potency in assay [1] was > 11.4 µM (inactive); in [3], 2 µM (active); in [14] it was > 46 µM (inactive); in assay [6], > 46 µM (inactive). Also, the values for the activity change, negative = inhibition in [2], in assay [4] and in assay [11] were 0.94% (inactive), 0.371% (inactive) and 6.91% (inactive), respectively. Besides, the activity, negative = inhibition in assay [5] is 6.16% (inactive). Besides, the call in [7], in [9] and in assay [10] was inactive. Moreover, the Potency result in assay [8], in assay [15] and in assay [13] was “inactive” each time. Besides, the max response is 1.7% in [11] (setting [16]) and 4.61% in assay [11] (setting [17]).
